The whole screen tested about 5,500 compounds, of which about 2,000 (36%) were called active. Roughly 18% stayed inconclusive and do not appear here. Some of the results follow. Unmarked numbers belong to inactive results. Cut-off read from the data, not from the text of the source: active = normalized growth mostly below about 0.91 (no sharp cut-off); inconclusive = no clear call, values can overlap the other calls; inactive = mostly above about 0.92.
Experiment: chemical genetic growth profiling, strain panel (AID 1159580);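 note: tested at 20 µM; growth read once vehicle control cultures reached saturation at 30 °C; 1 = growth at the plate median or of vehicle wells; lower values mean less growth of the strain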
Details: S. cerevisiae deletion strains, growth OD
[1] = locus YBL105C, strain PKC1, active compounds read low
[2] = locus YBR135W, strain CKS1, active compounds read low
[3] = locus YBR136W, strain MEC1, active compounds read low
[4] = locus YBR160W, strain CDC28, active compounds read low
[5] = locus YDL017W, strain CDC7, active compounds read low
[6] = locus YDL028C, strain MPS1, active compounds read low
[7] = locus YDL108W, strain KIN28, active compounds read low
[8] = locus YDL132W, strain cdc53, active compounds read low
[9] = locus YDL214C, strain PRR2, active compounds read low
[10] = locus YDR052C, strain DBF4, active compounds read low
[11] = locus YDR054C, strain cdc34, active compounds read low
[12] = locus YDR226W, strain ADK1, active compounds read low
[13] = locus YDR477W, strain SNF1, active compounds read low
[14] = locus YER123W, strain YCK3, active compounds read low
[15] = locus YER133W, strain GLC7, active compounds read low
[16] = locus YFL009W, strain cdc4, active compounds read low
[17] = locus YFL029C, strain CAK1, active compounds read low
[18] = locus YFR003C, strain YPI1, active compounds read low
[19] = locus YFR019W, strain FAB1, active compounds read low
[20] = locus YFR028C, strain CDC14, active compounds read low
[21] = locus YGR040W, strain KSS1, active compounds read low
[22] = locus YGR052W, strain FMP48, active compounds read low
[23] = locus YGR092W, strain DBF2, active compounds read low
[24] = locus YHR030C, strain SLT2, active compounds read low
[25] = locus YHR079C, strain IRE1, active compounds read low
[26] = locus YHR082C, strain KSP1, active compounds read low
[27] = locus YHR205W, strain SCH9, active compounds read low
[28] = locus YIL147C, strain SLN1, active compounds read low
[29] = locus YJL095W, strain BCK1, active compounds read low
[30] = locus YJL128C, strain PBS2, active compounds read low
[31] = locus YJL157C, strain FAR1, active compounds read low
[32] = locus YJR016C, strain ILV3, active compounds read low
[33] = locus YJR066W, strain TOR1 (second series), active compounds read low
[34] = locus YJR066W, strain TOR1, active compounds read low
[35] = locus YKL067W, strain YNK1, active compounds read low
[36] = locus YKL101W, strain HSL1, active compounds read low
[37] = locus YKL193C, strain SDS22, active compounds read low
[38] = locus YLR113W, strain HOG1, active compounds read low
[39] = locus YLR133W, strain CKI1, active compounds read low
[40] = locus YLR403W, strain SFP1, active compounds read low
[41] = locus YML070W, strain DAK1, active compounds read low
[42] = locus YMR001C, strain CDC5, active compounds read low
[43] = locus YMR205C, strain PFK2 (second series), active compounds read low
[44] = locus YNL006W, strain LST8, active compounds read low
[45] = locus YNL020C, strain ARK1, active compounds read low
[46] = locus YNL161W, strain CBK1, active compounds read low
[47] = locus YNL183C, strain NPR1, active compounds read low
[48] = locus YNL207W, strain RIO2, active compounds read low
[49] = locus YNL222W, strain SSU72, active compounds read low
[50] = locus YNL307C, strain MCK1 (second series), active compounds read low
[51] = locus YOL078W, strain AVO1, active compounds read low
[52] = locus YOL136C, strain PFK27, active compounds read low
[53] = locus YOR061W, strain CKA2, active compounds read low
[54] = locus YOR231W, strain MKK1, active compounds read low
[55] = locus YOR329C, strain SCD5, active compounds read low
[56] = locus YPL031C, strain PHO85, active compounds read low
[57] = locus YPL153C, strain RAD53, active compounds read low
[58] = locus YPL204W, strain HRR25, active compounds read low
[59] = locus YPL209C, strain IPL1, active compounds read low
[60] = locus YPL256C, strain CLN2, active compounds read low
[61] = locus YPR111W, strain DBF20, active compounds read low
[62] = strain NNK1, active compounds read low
[63] = strain TSCII, active compounds read low

NC(=O)c1cc[n+](CC2=C(C(=O)O)N3C(=O)[C@@H](NC(=O)[C@@H](c4ccccc4)S(=O)(=O)[O-])[C@H]3SC2)cc1
normalized growth (locus YAL040C, strain CLN3, active compounds read low): 0.993
normalized growth (locus YCL061C, strain MRC1 (second series), active compounds read low): 0.999
normalized growth (locus YER002W, strain NOP16, active compounds read low): 0.995
normalized growth (locus YNL128W, strain TEP1, active compounds read low): 1
normalized growth (locus YNL175C, strain NOP13, active compounds read low): 1
normalized growth (locus YNL197C, strain WHI3, active compounds read low): 0.983
normalized growth (locus YNL224C, strain SQS1, active compounds read low): 1
normalized growth (locus YOR083W, strain WHI5 (second series), active compounds read low): 1.07
normalized growth (locus YPL055C, strain LGE1, active compounds read low): 0.988

Nc1ccc(Sc2ccccc2)nc1Sc1ccccc1
normalized growth (locus YAR019C, strain CDC15, active compounds read low): 0.947
normalized growth [1]: 0.961
normalized growth [2]: 0.957
normalized growth [3]: 0.957
normalized growth [4]: 0.95
normalized growth [5]: 0.967
normalized growth [6]: 0.942
normalized growth (locus YDL101C, strain DUN1, active compounds read low): 0.963
normalized growth [7]: 0.958
normalized growth [8]: 0.958
normalized growth [9]: 0.927
normalized growth [10]: 0.976
normalized growth [11]: 0.947
normalized growth [12]: 0.957
normalized growth [13]: 0.901
normalized growth [14]: 0.918
normalized growth [15]: 0.927
normalized growth [16]: 0.938
normalized growth [17]: 0.935
normalized growth [18]: 0.961
normalized growth [19]: 0.984
normalized growth [20]: 0.94
normalized growth [21]: 0.909
normalized growth [22]: 0.956
normalized growth [23]: 0.875
normalized growth [24]: 0.697 (active)
normalized growth [25]: 0.893
normalized growth [26]: 0.948
normalized growth [27]: 0.878
normalized growth [28]: 0.962
normalized growth [29]: 0.859
normalized growth [30]: 0.886
normalized growth [31]: 0.935
normalized growth [32]: 0.965
normalized growth [33]: 0.896
normalized growth [34]: 0.851
normalized growth (locus YKL048C, strain ELM1, active compounds read low): 0.969
normalized growth [35]: 0.908
normalized growth [36]: 0.913
normalized growth [37]: 0.955
normalized growth (locus YKL203C, strain TOR2, active compounds read low): 1.01
normalized growth [38]: 0.757 (active)
normalized growth [39]: 0.945
normalized growth [40]: 0.922
normalized growth [41]: 0.915
normalized growth [42]: 0.956
normalized growth [43]: 0.938
normalized growth (locus YMR277W, strain FCP1, active compounds read low): 0.938
normalized growth [44]: 0.958
normalized growth [45]: 0.938
normalized growth [46]: 0.968
normalized growth [47]: 0.956
normalized growth [48]: 0.951
normalized growth [49]: 0.951
normalized growth [50]: 0.915
normalized growth [51]: 0.956
normalized growth [52]: 0.921
normalized growth [53]: 0.919
normalized growth (locus YOR119C, strain RIO1, active compounds read low): 0.935
normalized growth [54]: 0.883
normalized growth [55]: 0.962
normalized growth [56]: 0.906
normalized growth [57]: 0.906
normalized growth [58]: 0.903
normalized growth [59]: 0.959
normalized growth [60]: 0.85 (active)
normalized growth (locus YPR025C, strain CCL1, active compounds read low): 0.956
normalized growth (locus YPR106W, strain ISR1, active compounds read low): 0.957
normalized growth [61]: 0.926
normalized growth [62]: 0.954
normalized growth [63]: 0.945

CCOC(=O)c1cc(CC)sc1NC(=O)c1ccc([N+](=O)[O-])o1
normalized growth [1]: 0.959
normalized growth [2]: 0.992
normalized growth [3]: 0.999
normalized growth [4]: 1
normalized growth [5]: 1
normalized growth [6]: 0.988
normalized growth [7]: 0.998
normalized growth [8]: 0.996
normalized growth [9]: 0.226 (active)
normalized growth [10]: 1
normalized growth [11]: 0.985
normalized growth [12]: 0.985
normalized growth [13]: 0.327 (active)
normalized growth [14]: 0.34 (active)
normalized growth [15]: 0.347 (active)
normalized growth [16]: 0.985
normalized growth [17]: 0.929
normalized growth [18]: 1
normalized growth [19]: 0.3 (active)
normalized growth [20]: 0.991
normalized growth [21]: 0.43 (active)
normalized growth [22]: 0.205 (active)
normalized growth [23]: 0.505
normalized growth [24]: 0.281 (active)
normalized growth [25]: 0.727
normalized growth [26]: 0.202 (active)
normalized growth [27]: 0.153 (active)
normalized growth [28]: 1
normalized growth [29]: 0.318 (active)
normalized growth [30]: 0.938
normalized growth [31]: 0.372 (active)
normalized growth [32]: 0.95
normalized growth [33]: 0.197 (active)
normalized growth [34]: 0.212 (active)
normalized growth [35]: 0.435 (active)
normalized growth [36]: 0.451 (active)
normalized growth [37]: 0.98
normalized growth [38]: 0.574 (active)
normalized growth [39]: 0.18 (active)
normalized growth [40]: 0.129 (active)
normalized growth [41]: 0.471 (active)
normalized growth [42]: 0.998
normalized growth [43]: 0.47 (active)
normalized growth [44]: 0.507 (active)
normalized growth [45]: 0.338 (active)
normalized growth [46]: 0.987
normalized growth [47]: 0.175 (active)
normalized growth [48]: 0.995
normalized growth [49]: 0.993
normalized growth [50]: 0.464 (active)
normalized growth [51]: 1
normalized growth [52]: 0.378 (active)
normalized growth [53]: 0.334 (active)
normalized growth [54]: 0.756
normalized growth [55]: 1
normalized growth [56]: 0.169 (active)
normalized growth [57]: 0.487 (active)
normalized growth [58]: 0.464 (active)
normalized growth [59]: 0.979
normalized growth [60]: 0.337 (active)
normalized growth [61]: 0.906
normalized growth [62]: 0.995
normalized growth [63]: 0.998

Source: PubChem BioAssay AID1159580 (chemical genetic matrix, 2015)
